Measured values: ChEMBL document CHEMBL4296182, “CO-ADD screening of NIH NCI Diversity Set V”
For part of these data: Entries with a potency or affinity are not part of this list.

What was measured:
Staphylococcus aureus = assay: Antibacterial activity against Staphylococcus aureus MRSA ATCC 43300 (CO-ADD:GP_020); MIC in CAMBH media using NBS plates, by Resazurin F(560/590); type: functional; details: Concentration 20 uM, ASSAY_TEST Inhibition of Bacterial Growth, detection method Resazurin, Fluorescence (ex560/em590), MEDIA CAMHB, plate type 384well, CORNING #3640, time 18 hr
Acinetobacter baumannii = assay: Antibacterial activity against Acinetobacter baumannii ATCC 19606 (CO-ADD:GN_034); MIC in CAMBH media using NBS plates, by Resazurin F(560/590); type: functional; details: Concentration 20 uM, ASSAY_TEST Inhibition of Bacterial Growth, detection method Resazurin, Fluorescence (ex560/em590), MEDIA CAMHB, plate type 384well, CORNING #3640, time 18 hr
Escherichia coli = assay: Antibacterial activity against Escherichia coli ATCC 25922 (CO-ADD:GN_001); MIC in CAMBH media using NBS plates, by Resazurin F(560/590); type: functional; details: Concentration 20 uM, ASSAY_TEST Inhibition of Bacterial Growth, detection method Resazurin, Fluorescence (ex560/em590), MEDIA CAMHB, plate type 384well, CORNING #3640, time 18 hr
Klebsiella pneumoniae = details: Concentration 20 uM; ASSAY_TEST Inhibition of Bacterial Growth; detection method Absorption (OD600); MEDIA CAMHB; plate type 384well; NBS; CORNING #3640; time 18 hr
Candida albicans = details: 20 µM
Cryptococcus neoformans = details: Concentration 20 uM; ASSAY_TEST Inhibition of Fungal Growth; detection method Resazurin; Absorption (OD600-OD570); plate type 384well; NBS; CORNING #3640

Row | SMILES | Inhibition (Staphylococcus aureus) [%] | Inhibition (Acinetobacter baumannii) [%] | Inhibition (Escherichia coli) [%] | Inhibition (Klebsiella pneumoniae) [%] | Inhibition (Candida albicans) [%] | Inhibition (Cryptococcus neoformans) [%]
1 | COc1cc(C2NC(=O)C(C#N)=C(Nc3cccc(C)c3)S2)ccc1O (stereo not given) | 16.64 | 5.33 | 14.44 | 11.49 | 1.94 | -8.18
2 | CCOC(=O)C1=C(N)N=C(N)C1=Nc1ccc(OC)cc1 | 10.45 | -11.35 | 6.73 | 4.94 | -1.95 | -7.84
3 | Cn1c(CO)cnc1-c1ccccc1 | 2.4 | 0.07 | -8.68 | 2.59 | 2.13 | -3.98
4 | N#C/N=C/N1CC=C(c2ccc(Cl)cc2)CC1 | 11.33 | 10.12 | 1.23 | 20.23 | 8.73 | -3.92
5 | CC1(C)CCSC(/C=C/c2ccccc2)=N1 | 5.78 | 13.91 | -1.41 | 18.54 | 1.26 | -4.58
6 | CCOC(=O)/C(=N\O)C1=CSC2=NNC(C)(C)N12 | 3.63 | -13.67 | 6.92 | 9.3 | 5.91 | -6.65
7 | Nc1n[nH]c(-c2ccccc2)n1 | 11.8 | -13.69 | 16.83 | 8.63 | -1.64 | -8.71
8 | CC(C)C(=O)Nc1cccnc1 | -3.96 | -12.43 | 9.68 | 6.6 | 0.24 | 8.85
9 | CCCCn1cnc2c(S)nc(N)nc21 | 6.68 | -8.46 | -1.37 | 7.23 | 1.37 | -12.06
10 | CS(=O)(=O)O.OC(c1cc(C(F)(F)F)nc2c(Cl)cc(Cl)cc12)C1CCCCN1 (stereo not given) | 10.44 | 6.66 | 19.86 | 9.3 | 1 | -0.51
11 | COc1cc2c(NCCCCCO)ncnc2c(OC)c1OC | 13.68 | 10.53 | 6.4 | 13.53 | 0.91 | -4.07
12 | C/C(=N\O)C1CC(CC(=O)O)C1(C)C (stereo not given) | -0.7 | -12.7 | 4.91 | 2.97 | 2.15 | -5.7
13 | CC1=CC(=O)C(/C(C)=N/c2ccccc2Cl)C(=O)O1 (stereo not given) | 7.59 | 14.34 | -12.7 | 12.66 | 20.8 | 0.4
14 | Cc1ccncc1C(N)=O | 0.11 | -6.4 | 17.18 | 14.09 | 1.98 | -4.15
15 | Cn1c(=O)c2c(nc(OCCc3ccccc3)n2C)n(C)c1=O | 6.63 | -9.02 | 8.83 | 12.12 | 3.96 | -6.56
16 | CCCSc1nc2c(c(=O)n(C)c(=O)n2C)n1C | 3.15 | -8.65 | 0.8 | 7.42 | 2.63 | -7.02
17 | COc1cc(OC)c2c(=O)cc(-c3cccnc3)oc2c1 | 13.2 | 11.57 | -0.96 | 9.22 | 2.37 | -8.93
18 | Clc1c(Cl)c(Cl)c2[nH]nnc2c1Cl | -10.41 | -8.91 | 8.31 | 1.32 | 18.5 | -10.27
19 | CC(=O)Nc1nc(C)c(CCC2OCCO2)c(O)n1 | 4.85 | 12.66 | -15.79 | 16.29 | 5.32 | 22
20 | CCOC(=O)c1ccc(NC(=O)Oc2cc(C)c(Cl)cc2C(C)C)cc1 | 20.21 | 9.47 | 4.16 | 12.01 | 4.36 | -1.17
